Pf growth 96h: Primary qHTS for delayed death inhibitors of the malarial parasite plastid, 96 hour incubation | 6.9% of 320,000 active | Potency, µM (highest dose often 28.7 µM), for the others: top-dose activity change, negative = inhibition, usual class: inhibitors | P. falciparum luciferase reporter growth, 96 h; further: potency means the concentration at half of the fitted maximal effect; on the % scale 0 is the no-effect control and ±100 the full control effect
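Readout is luminescence from an integrated firefly luciferase in P. falciparum. Red cells, 2% hematocrit and 0.05% parasitemia final, were cultured with compound through two parasite generations (96 hours) at 37 C, 5% CO2.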
Pf growth 48h: Primary qHTS for delayed death inhibitors of the malarial parasite plastid, 48 hour incubation; Potency, µM (doses to about 28.7 µM), inactives show at the highest dose activity change, negative = inhibition, actives largely listed as inhibitors; P. falciparum luciferase growth in erythrocytes, 48 h; 5.9% of 310,000 active; AID 504832, 2011; further: potency means the concentration at half of the fitted maximal effect; on the % scale 0 is the no-effect control and ±100 the full control effect
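Here the parasites carry a stable luciferase gene and grow inside erythrocytes in Albumax-based RPMI medium with compound for one erythrocytic cycle. Activity is scored as loss of luminescent signal.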
Shiga toxin inh: A qHTS for Small Molecule Inhibitors of Shiga Toxin; Vero cells, Shiga toxin protein synthesis inhibition reporter; 9.2% of 290,000 active; inhibition, % at 38.7 µM; in the data active means inhibition mostly above about 28%, no sharp cut-off; inactive means mostly below about 43%; further: 0% is about no effect
CHX counter: Cycloheximide Counterscreen for Small Molecule Inhibitors of Shiga Toxin. AID 2314, 2010. cell reporter, cycloheximide protein synthesis inhibition counterscreen. 12% of 300,000 active. max response, %; in the data active means max response mostly above about 13%, no sharp cut-off; inactive means mostly below about 14%; further: read at 38.3 µM for the half of the compounds with a filed dose; 0% is about no effect
* marks the source's active call; other numbers are inactive results; i = inactive; ? = inconclusive; / = no result given; ! = a repeat was not active; [ ] = dose if it differs, or a comment. Hits are enriched below; roughly 21% of the tested compounds scored in any of these assays. Unless noted, the call rests on the fitted dose curve; in most records, active means well fitted inhibition curve with a large enough effect; inconclusive means small, poorly fitted or top-dose-only effect, or another doubt; inactive means no such curve, though single readings can be large or run the other way.

SMILES	Pf growth 96h	Pf growth 48h	Shiga toxin inh	CHX counter
CCOC(=O)C1(Cc2cccc(OC)c2)CCN(CC2CC=CCC2)CC1 (configuration not stated)	28.3%	?	-7.6	16.3
Cc1cnc(NC(=O)c2cncc(Br)c2)s1	i	i	53.2*	29.8*
O=C(Nc1cccc(F)c1)Nc1cnccn1	?	28.8%	11.0	7.9
CC(C)(C)C(=O)Nc1nnc(SCC(=O)NC2CCCC2)s1	23.6%	7.8%	13.1	3.9
Cc1cc(C)c2nc(NC(=O)c3ccco3)sc2c1	287.7%	296.9%	51.4*	31.0*
S=c1[nH]nc(-c2ccncc2)n1/N=C/C(Cl)=C\c1ccccc1	62.6%	?	60.6*	24.2*
Cc1ccc2c(Cl)cc(Cl)c(OCC(=O)NC(C)(C)C)c2n1	?	11.7µM*	-2.3	-2.2
COc1ccc(CN(CC(=O)NCc2ccc(F)cc2)C(=O)CCC(=O)Nc2nccs2)cc1	4.65µM*	10.9%	-8.9	-7.3
Cc1ccc(NC(=S)c2nc3ccccc3[nH]2)c(C)c1	-9.4%	17.3%	96.5*	50.7*
CSCC[C@H](NC(=O)[C@H](Cc1ccccc1)n1c(=O)[nH]c2ccccc2c1=O)C(=O)N1CCC(C(=O)O)CC1	?	-12.7%	10.4	-0.6
CCCCOc1ccc(-c2nnn(CCC(=O)N3CCOCC3)n2)cc1	9.28µM*	67.5%	77.6*	35.7*
CC1CCN(CCCn2c(=S)[nH]c3c(sc4ccccc43)c2=O)CC1	-31.2%[5.75 µM]	39.8%	105.1*	22.0*
CCOC(=O)Cc1csc(NC(=O)CSc2nnnn2-c2ccc(CC)cc2)n1	-18.7%	-8.7%	25.1	0.8
CCCOc1ccc(OCCSc2ncccn2)cc1	25.2%	209.3%	80.9*	43.5*
COc1ccc(C)cc1NC(=S)N1CCN(S(C)(=O)=O)CC1	-14.2%	5.1%	21.8	6.0
Cc1ccc(Nc2cc(C)nc3nc(C)nn23)cc1	22.6%	?	-10.0	-4.6
Cn1c(=O)c2c(nc(N3CCCCCC3)n2CC(O)COc2ccccc2)n(C)c1=O (configuration not stated)	-2.9%	?	-2.7	-1.2
Cc1cccc(C2c3[nH]c4ccccc4c3CCN2C(=O)Cc2n[nH]c(C)n2)n1 (configuration not stated)	i	-10.8%	2.5	2.1
Cc1ccc(CNC(=O)CN(C(=O)N2CCN(C)CC2)S(=O)(=O)c2ccc(C)cc2)cc1	11.6%	2.9%	/	/
Cc1cc(C)nc(SCc2csc(-c3ccccc3)n2)n1	168.1%	194.8%	84.9*	60.8*
CCOC(=O)c1c(C)[nH]c(C(=O)COC(=O)c2ccncc2)c1C	17.1%	?	4.9	12.1
CCN(CC(=O)Nc1c(F)cccc1F)C(=O)CCN1C(=O)C2CC=CCC2C1=O (configuration not stated)	62.6%	0.0%	/	/
COC(=O)c1[nH]c2ccc(Cl)cc2c1NC(=O)CN1CCC(C(N)=O)CC1	?	11.7µM*	-9.3	-6.7
COc1ccc2oc(=O)c(-c3nc4ccccc4o3)cc2c1	52.0%	35.4%	66.4*	25.0*
COc1ccc(O)c(CN2CCCC(N3CCN(c4ccccc4OC)CC3)C2)c1 (configuration not stated)	0.0%	?	-6.9	-3.1
SMILES	Pf growth 96h	Pf growth 48h	Shiga toxin inh	CHX counter
c1csc(-c2nnc(NC3CCCCC3)c3ccccc23)c1	?	-12.7%	-4.5	-4.9
O=C1C=C(c2cccc3c2oc2ccccc23)C[C@@H](c2ccc(F)cc2)C1	-18.0%	2.33µM*	/	/
COc1ccccc1N=C1NC(=O)/C(=C/c2ccc(N(C)C)cc2)S1	?	0.0928µM*	56.1*	40.8*
O=C(N/N=C\c1ccc(Oc2ccccc2)cc1)c1csnn1	-12.1%	67.0%	97.2*	46.5*
CCC(N)Cc1c[nH]c2ccccc12 (configuration not stated)	0.675µM*!	4.9%	-5.5	0.7
Nc1ncnc2c1ncn2C1OC(C(=O)NC2CC2)C(O)C1O (configuration not stated)	11.0%	2.9%	/	/
COc1ccc2cc(C(=O)NCc3ccco3)c(=O)oc2c1	13.1µM*	73.4%	59.7*	33.5*
O=C(NCc1cccs1)C1CCCN(C(=O)Nc2ccccc2)C1 (configuration not stated)	?	4.0%	-12.0	-3.7
Cc1ccccc1C(=O)NCC(=O)OC(C)C(=O)Nc1cccc(S(=O)(=O)N2CCOCC2)c1 (configuration not stated)	5.0%	3.0%	/	/
CC(Oc1ccccc1)C(=O)Nc1ccc(S(=O)(=O)N2CCCC2)cc1 (configuration not stated)	22.5%	?	-7.7	2.6
CC/C(=N\NC(=O)c1cccnc1)c1ccc2c(c1)OCCO2	0.928µM*	-11.0%	14.0	6.5
CCOC(=O)C1CCCN(C(=O)Nc2cccc(Cl)c2)C1 (configuration not stated)	?	16.1%	-2.7	10.6
Cc1ccc(S(=O)(=O)N(C)c2ccc(C(=O)Nc3ccc(C)cn3)cc2)cc1	?	11.7µM*	/	/
Cn1c(=O)c2sccc2n2c(CCCC(=O)NCc3ccc(F)cc3)nnc12	?	5.2%	-4.3	-2.1
CN(CCC(=O)Nc1ccc(Br)cc1)Cc1ccccc1	/	7.0%	-15.5	-1.1
Cn1c(=O)c2c(nc(N3CCOCC3)n2CCSc2ncccn2)n(C)c1=O	0.0%	-4.3%	10.0	-2.2
N#C/C(=C\c1ccc([N+](=O)[O-])cc1)c1nc(C2CC2)cs1	1.8%	6.7%	15.4	20.6*
COc1ccc(-c2cc3ccc(OCC(N)=O)cc3oc2=O)cc1OC	24.5%	53.8%	18.4	9.0
COC(=O)c1ccc(COc2ccc3c(c2)CCC3)o1	i	54.8%	116.9*	54.1*
C[C@H]1C[C@H]2[C@@H]3CCC4=CC(=O)C=C[C@]4(C)[C@@]3(Cl)[C@@H](O)C[C@]2(C)[C@@]1(O)C(=O)CO	?	8.6%	-4.8	-2.0
CCOC(=O)c1ccc(N2C(=O)C3C(C2=O)C(C(=O)c2ccc(Cl)cc2)N2CCCC32)cc1 (configuration not stated)	16.7%	13.1µM*	3.4	1.9
CCCCC(=O)Nc1ccc(C(=O)N(CC)c2ccccc2C)cc1	?	?	-7.3	-3.4
Cc1ccc(-c2cc(C(=O)N/N=C/c3ccccc3O)n[nH]2)o1	?	5.22µM*	59.5*	33.8*
COc1cccc(/C=C2/CN(C)CC3=C2OC(N)=C(C#N)C3c2cccc(OC)c2)c1 (configuration not stated)	?	13.1µM*	1.5	-1.3
O=S(=O)(NCc1ccccc1)c1ccc(S(=O)(=O)N(Cc2ccccn2)C2CCCC2)cc1	?	10.4µM*	-6.5	-2.7
SMILES	Pf growth 96h	Pf growth 48h	Shiga toxin inh	CHX counter
C=CCc1ccc(OCCOc2cccc3ccc(C)nc23)c(OC)c1	?	?	59.0*	30.3*
COc1ccc(-c2cn[nH]c2-c2ccc(OCc3ccc([N+](=O)[O-])cc3)cc2O)cc1OC	9.28µM*	10.4µM*	-3.8	1.3
C/C(=N\NC(=O)c1c[nH]c2ccccc12)c1ccc2c(c1)OCO2	5.86µM*	?	42.0*	29.5*
Cc1cc(C(=O)CN2C(=O)NC(c3ccccc3)(c3ccccc3)C2=O)c(C)n1Cc1ccco1	-22.0%	1.31µM*	50.8	7.0
Cc1ccc(S(=O)(=O)N2CCN(c3ccc(C(=O)N4CCOCC4)cc3[N+](=O)[O-])CC2)cc1	10.4µM*	-21.2%	23.6	-2.7
CC(C)(Cc1ccccc1)/[N+]([O-])=C\c1ccc(C(F)(F)F)cc1	34.0%	?	/	/

Assay outcomes from PubChem.
